The panel holds about 83,000 compounds, 20% with a hit somewhere; the sample as a whole holds those more often.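 Growth was measured after 48 h exposure to one concentration of compound in 96-well plates. Values under 10 count as active.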 Calls of active or inactive are those of the source.
Experiments:
Experiment in all cases: NCI-60 one-dose screen, 48 h (100 = growth as untreated, 0 = no growth, -100 = all killed)
Conditions in all cases: 10 µM unless noted
RPMI-8226 leukemia = system: RPMI-8226 leukemia
OVCAR-8 ovarian = system: OVCAR-8 ovarian
OVCAR-5 ovarian = system: OVCAR-5 ovarian
OVCAR-4 ovarian = system: OVCAR-4 ovarian
SK-OV-3 ovarian = system: SK-OV-3 ovarian
IGROV1 ovarian = system: IGROV1 ovarian
OVCAR-3 ovarian = system: OVCAR-3 ovarian
HS 578T breast = system: HS 578T breast
NCI/ADR-RES ovarian = system: NCI/ADR-RES ovarian
T-47D breast = system: T-47D breast
BT-549 breast = system: BT-549 breast
MDA-MB-435 melanoma = system: MDA-MB-435 melanoma
SW-620 colon = system: SW-620 colon
MCF7 breast = system: MCF7 breast
HCT-116 colon = system: HCT-116 colon
HCC-2998 colon = system: HCC-2998 colon
KM12 colon = system: KM12 colon

Measured: growth

CCOC(=O)NC(Cc1ccccc1)c1ccccc1 (stereo not drawn)
inactive: RPMI-8226 leukemia 98.2% | OVCAR-8 ovarian 104% | OVCAR-5 ovarian 106% | OVCAR-4 ovarian 106% | SK-OV-3 ovarian 108% | IGROV1 ovarian 103% | OVCAR-3 ovarian 119% | HS 578T breast 102% | NCI/ADR-RES ovarian 98.2% | T-47D breast 99.6% | BT-549 breast 96.5% | MDA-MB-435 melanoma 114% | SW-620 colon 95.2% | MCF7 breast 101% | HCT-116 colon 96% | HCC-2998 colon 104% | KM12 colon 110%

Cc1cc(C)c(NC(=O)c2sc3nc4c(cc3c2N)CCCCCC4)c(C)c1
active: MDA-MB-435 melanoma 4.56%
inactive: RPMI-8226 leukemia 66.3% | OVCAR-8 ovarian 73.9% | OVCAR-5 ovarian 95.3% | OVCAR-4 ovarian 73.7% | SK-OV-3 ovarian 44.6% | IGROV1 ovarian 61.2% | OVCAR-3 ovarian 15.8% | HS 578T breast 47.6% | NCI/ADR-RES ovarian 48.1% | T-47D breast 44.5% | BT-549 breast 53.6% | SW-620 colon 36.2% | MCF7 breast 24.3% | HCT-116 colon 57.3% | HCC-2998 colon 84.7% | KM12 colon 49%

Cc1c(C(=O)Nc2nc3ccccc3[nH]2)cnn1-c1ccccn1
inactive: RPMI-8226 leukemia 95.6% | OVCAR-8 ovarian 98.3% | OVCAR-5 ovarian 108% | OVCAR-4 ovarian 105% | SK-OV-3 ovarian 104% | IGROV1 ovarian 114% | OVCAR-3 ovarian 112% | HS 578T breast 112% | NCI/ADR-RES ovarian 106% | T-47D breast 101% | BT-549 breast 111% | MDA-MB-435 melanoma 108% | SW-620 colon 107% | MCF7 breast 95.6% | HCT-116 colon 97.3% | HCC-2998 colon 97.3% | KM12 colon 103%

C=C(C)[C@@H]1CC[C@]2(C(N)=O)CC[C@]3(C)[C@H](CC[C@@H]4[C@@]5(C)CCCNC(C)(C)[C@@H]5CC[C@]43C)[C@@H]12
inactive: RPMI-8226 leukemia 13.5% | OVCAR-8 ovarian 82.1% | OVCAR-5 ovarian 82.9% | OVCAR-4 ovarian 83.6% | SK-OV-3 ovarian 87.5% | IGROV1 ovarian 84.2% | OVCAR-3 ovarian 88.8% | HS 578T breast 74.9% | NCI/ADR-RES ovarian 84.6% | T-47D breast 55.9% | BT-549 breast 85.2% | MDA-MB-435 melanoma 78.7% | SW-620 colon 75.5% | MCF7 breast 45.3% | HCT-116 colon 55.8% | HCC-2998 colon 98.2% | KM12 colon 79.8%

Reference: PubChem BioAssay (NCI)
